Source: PubChem BioAssay (several laboratories)
Mcl1-Noxa inh: Mcl-1/Noxa binding inhibitors, primary screen, biochemical, TR-FRET, 1536-well. Induced myeloid leukemia cell differentiation protein Mcl-1 (Homo sapiens), Q07820. TR-FRET Mcl-1/Noxa peptide binding, 2 h. inhibition, % at 21.7 µM. 1.5% of 220,000 active;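 active = compounds that cut the protein-peptide binding signal by more than 50% relative to plate controls in a single-dose test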;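 also: His-tagged Mcl-1 with rhodamine Noxa BH3 peptide and terbium anti-His antibody; 0% = Mcl-1 plus Noxa peptide wells and 100% = peptide-only wells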
Bim-Mcl-1: inhibitors of Bim peptide binding to Mcl-1, primary screen, biochemical, bead-based flow cytometry, multiplex. Induced myeloid leukemia cell differentiation protein Mcl-1 (Homo sapiens), Q07820. Bim peptide-Mcl-1 binding. inhibition, % at 10 µM. 0.1% of 190,000 active. AID 1009, 2008; in the data active = inhibition above about 40%;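 also: 0% = no compound tracer wells and 100% = peptide blocker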
NCF1 inh: p47phox/p22phox peptide binding inhibitors, primary screen, biochemical, uHTS, NADPH oxidase regulatory subunit; inhibition, % at 24.7 µM; AID 1274, 2008; fluorescence polarization, 2 h; 0.53% of 220,000 active; Neutrophil cytosol factor 1 (Homo sapiens), P14598;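 also: 0% = p47phox with labelled peptide and 100% = labelled peptide alone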
Mcl1 Bid PPI: Mcl-1/Bid binding inhibitors, primary screen, biochemical, TR-FRET, 1536-well. inhibition, % at 21.7 µM. AID 1021, 2008. TR-FRET Mcl-1/Bid-Dy647 peptide binding. 0.97% of 220,000 active;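 active = compounds that cut the binding signal by more than half at the single screening dose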;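 also: His-tagged Mcl-1 with europium anti-His antibody binding Bid BH3 peptide; 0% = Mcl-1 plus peptide wells and 100% = peptide-only wells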
14-3-3 Bad PPI: inhibitors of 14-3-3 zeta/Bad binding, primary screen, biochemical, TR-FRET, bovine 14-3-3 zeta | AID 781, 2007 | 0.71% of 220,000 active | inhibition, % at 21.7 µM | TR-FRET 14-3-3zeta/Dy647-pBad peptide displacement, 1 h;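 active = inhibition above about 70%, limit read from the data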;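 also: 0% = full 14-3-3 plus peptide FRET controls and 100% = background without 14-3-3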
eIF4E-4G inh: eIF4E–eIF4G protein interaction inhibitors, primary screen, biochemical, uHTS, TR-FRET, eIF4GI fragment | TR-FRET eIF4E-eIF4GI(517-606) binding, 2 h | 0.37% of 220,000 active | Eukaryotic translation initiation factor 4E (Mus musculus) + Eukaryotic translation … | inhibition, % at 21.7 µM;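 also: 0% = full FRET control wells and 100% = background wells lacking eIF4GI fragment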
Target sequence (P63073 whole entry, looked up, the tested form may be a part): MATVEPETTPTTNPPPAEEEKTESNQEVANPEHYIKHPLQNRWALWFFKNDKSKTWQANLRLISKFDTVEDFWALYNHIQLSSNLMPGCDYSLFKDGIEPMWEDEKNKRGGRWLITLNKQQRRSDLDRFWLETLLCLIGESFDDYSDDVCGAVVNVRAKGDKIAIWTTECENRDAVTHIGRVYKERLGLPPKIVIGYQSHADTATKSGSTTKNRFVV
Target sequence (Q04637 whole entry, looked up, the tested form may be a part): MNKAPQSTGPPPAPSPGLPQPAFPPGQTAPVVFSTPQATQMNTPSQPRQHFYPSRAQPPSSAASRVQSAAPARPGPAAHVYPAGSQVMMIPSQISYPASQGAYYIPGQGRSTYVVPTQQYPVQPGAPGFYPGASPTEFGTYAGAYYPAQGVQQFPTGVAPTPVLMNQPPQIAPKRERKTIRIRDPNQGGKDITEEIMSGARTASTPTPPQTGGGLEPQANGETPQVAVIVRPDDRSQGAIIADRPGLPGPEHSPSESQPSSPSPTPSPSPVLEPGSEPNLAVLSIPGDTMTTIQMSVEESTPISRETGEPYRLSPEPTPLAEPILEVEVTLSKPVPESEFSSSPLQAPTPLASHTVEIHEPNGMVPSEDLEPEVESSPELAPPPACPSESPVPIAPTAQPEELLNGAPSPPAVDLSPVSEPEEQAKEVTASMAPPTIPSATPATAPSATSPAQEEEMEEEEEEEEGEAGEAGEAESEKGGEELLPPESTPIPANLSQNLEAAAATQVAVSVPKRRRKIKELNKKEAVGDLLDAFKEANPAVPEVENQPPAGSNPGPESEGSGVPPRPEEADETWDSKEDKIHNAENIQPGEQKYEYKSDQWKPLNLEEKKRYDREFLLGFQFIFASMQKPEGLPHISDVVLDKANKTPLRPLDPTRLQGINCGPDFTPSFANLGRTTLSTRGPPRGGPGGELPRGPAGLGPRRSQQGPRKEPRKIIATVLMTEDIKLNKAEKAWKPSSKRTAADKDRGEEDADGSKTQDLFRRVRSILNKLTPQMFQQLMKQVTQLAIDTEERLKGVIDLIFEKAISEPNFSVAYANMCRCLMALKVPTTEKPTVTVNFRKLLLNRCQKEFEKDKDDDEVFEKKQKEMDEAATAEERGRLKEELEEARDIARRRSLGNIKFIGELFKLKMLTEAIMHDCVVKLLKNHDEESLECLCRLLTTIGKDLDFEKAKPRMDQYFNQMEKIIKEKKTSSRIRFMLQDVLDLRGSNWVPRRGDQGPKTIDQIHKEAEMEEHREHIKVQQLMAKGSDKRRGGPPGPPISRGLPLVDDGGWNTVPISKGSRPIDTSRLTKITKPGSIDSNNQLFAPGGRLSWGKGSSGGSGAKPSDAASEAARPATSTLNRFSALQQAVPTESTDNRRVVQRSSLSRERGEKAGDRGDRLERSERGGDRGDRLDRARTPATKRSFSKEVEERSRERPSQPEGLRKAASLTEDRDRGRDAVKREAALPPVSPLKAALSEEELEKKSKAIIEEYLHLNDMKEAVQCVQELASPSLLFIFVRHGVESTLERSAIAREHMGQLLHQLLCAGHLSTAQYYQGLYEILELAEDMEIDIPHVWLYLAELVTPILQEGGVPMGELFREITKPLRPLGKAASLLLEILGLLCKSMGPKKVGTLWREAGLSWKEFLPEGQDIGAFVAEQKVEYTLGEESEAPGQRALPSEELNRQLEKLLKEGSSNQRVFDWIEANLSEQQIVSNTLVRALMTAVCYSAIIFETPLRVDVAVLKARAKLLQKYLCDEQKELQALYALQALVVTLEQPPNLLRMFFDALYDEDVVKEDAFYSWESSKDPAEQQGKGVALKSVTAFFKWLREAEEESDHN
* hit, by the source's call; nt = no result given; ! = a repeat was not active; [ ] = dose if it differs, or a comment. Rows were chosen to be rich in hits. Some 3.4% of all compounds tested hit in one or more screens of this group.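 The calls were made as follows, unless noted: active = inhibition above about 30% (limit read from the data); inactive = the rest.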

SMILES	Mcl1-Noxa inh	Bim-Mcl-1	NCF1 inh	Mcl1 Bid PPI	14-3-3 Bad PPI	eIF4E-4G inh
CCCCOC(=O)c1ccc(NC(=O)c2c(OC)cccc2OC)cc1	-5	-4	37*	-3	1	2
COc1ccc(-c2cc(C(F)(F)F)nc(-n3ccnc3)n2)cc1	-5	1	-10	-4	-9	2
CCCNC(=O)OCc1cccnc1Sc1ccc(C)cc1	-3	4	0	9	5	-5
c1ccc2oc(SCc3cn4ccsc4n3)nc2c1	27	-3	-1	-19	25	-1
COc1ccccc1NC(=O)COc1ccc(/C=N/NC(=O)CSCc2cc(C)cc(C)c2)cc1	-40	-5	34*	57*	33	2
O=C(COC(=O)/C=C/c1ccccc1)NCc1ccccc1Cl	-3	2	-11	-8	-6	-3
COc1cc(CC(=O)OCC(=O)Nc2ccc(Cl)c(S(=O)(=O)N(C)C)c2)cc(OC)c1OC	8	nt	34*	-3	-8	-5
CCOc1ccc(N2C(=O)CC(/C=C3/N(C)c4ccccc4C3(C)C)C2=O)cc1 (stereo not given)	2	-2	-30	-27	-21	-2
C=C1CCN([C@H](C(=O)NCc2ccco2)C(C)C)S(=O)(=O)c2ccccc21	-9	nt	-8	-57	1	-3
O=C(Nc1ccc(Cc2ccncc2)cc1)c1ccc(S(=O)(=O)N2CCCC2)cc1	7	-3	-2	-6	-11	0
O=C(COC(=O)c1ccc2ccccc2c1)NCCCc1ccccc1	5	-2	-4	81*	0	1
COc1cc(OC)c(-c2nn3c(-c4ccco4)nnc3s2)cc1OC	64*	4	-14	-8	-7	6
CC(=O)Nc1ccc(C(=O)N(C)c2ccccc2)cc1	14	-2	-2	-5	13	3
Cc1ccccc1NC(=O)C1CC(=O)N(Cc2ccccc2)C1 (stereo not given)	10	0	-7	-29	-11	3
CCCCOc1ccc(CCC(=O)N/N=C/c2ccco2)cc1	-2	nt	-7	-11	-3	-2
COc1ccc(/C=C/C(=O)NCc2cn(C)nc2C)cc1COc1ccc(Cl)cc1Br	4	0	-4	-23	-3	-1
CSc1nc(C)cc(OCCO)n1	28	-4	3	-11	8	-1
COc1ccc(NC2=Nc3cccc4cccc2c34)cc1	14	-5	-3	-18	-15	-5
CC1CC(C)CN(C(=O)c2cc3cc(Br)cc(Br)c3o2)C1 (stereo not given)	19	-2	-9	-2	1	1
NC(=O)C1=C[C@@H](c2ccc(Br)cc2)C[C@@H](OCCCCO)O1	-9	4	-6	-8	-2	0
COc1ccc(NC(=O)c2ccc(Cl)nc2)cc1S(=O)(=O)N1CCCCC1	18	0	-9	-40	91*	-3
Cc1nc(NC(=O)c2ccccc2)sc1-c1csc(Nc2ccc(F)cc2)n1	38	2	-8	-34	55	-23
COc1ccc2nc(Nc3ccc4c(c3)OCO4)sc2c1	10	-3	-5	-12	-4	0
Cc1ccc(CC(=O)NCCC(=O)O)cc1	-5	nt	-11	-4	-5	2
CCCn1c(SC(C)C(=O)O)nc2ccccc21 (stereo not given)	-4	-2	11	17	83*	-1
SMILES	Mcl1-Noxa inh	Bim-Mcl-1	NCF1 inh	Mcl1 Bid PPI	14-3-3 Bad PPI	eIF4E-4G inh
O=C(c1cccc(S(=O)(=O)N2CCc3ccccc3C2)c1)N1CCN(c2ccc(O)cc2)CC1	57*	-4	0	-46	-5	-4
COc1cc(CNc2ccc(N3CCCC3)cc2)cc(Cl)c1OC	72*	11	7	-30	6	17
O=c1oc2c(O)c(O)cc3c(=O)oc4c(O)c(O)cc1c4c23	86*	10	-37	76*	98*[fluorescence artefact?]	56*[fluorescence artefact?]
O=C(CSc1nc(-c2ccccc2)nc2c1Cc1ccccc1O2)Nc1ccc(C(=O)O)cc1	27	-1	-101	88*	94*	60*
COc1cccc(C(=O)Nc2ccc3nc(N4CCN(c5ncccn5)CC4)cc(C)c3c2)c1OC	74*	6	30	83*	38	5
Cc1c(NS(=O)(=O)c2cc(NC(=O)CCN3CCCC(C)C3)ccc2Cl)c(=O)n(-c2ccccc2)n1C (stereo not given)	78*	0	-3	-22	-7	-2
O=C(N=Nc1c(O)n(C2OC(=O)c3ccccc32)c2ccccc12)c1ccco1 (stereo not given)	46	nt	31*	45	52	7
COc1ccc(NC(=O)CSc2ccccc2)c(OC)c1	-6	4	-4	-7	-4	1
Cc1ccc(Cn2c(=S)[nH]c3ccc(N4CCOCC4)cc3c2=O)o1	73*	3	0	-4	10	24
Cc1ccc(S(=O)(=O)NN2C(=O)/C(=C/c3cccs3)SC2=S)cc1	-3	nt	-15	-10	-3	-4
CCOc1ccc(NC(=O)c2ccc(CNc3c(N4CCCC4)c(=O)c3=O)cc2)cc1	19	nt	3	-39	-2	-8
COc1ccccc1CNC(=O)COC(=O)c1cc(-c2ccco2)nc2ccccc12	92*	3	-25	32	15	0
O=C1SC(SCc2ccccc2)=N/C1=C\c1ccco1	23	-1	-67	-24	17	1
CN1C(=O)/C(=C/c2cn(CC(=O)N3CCCCC3)c3ccccc23)c2ccccc21	97*	-3	-8	-23	-10	7
COc1cccc(Nc2ccc(Nc3cccc(OC)c3)nn2)c1	20	-3	-7	2	10	0
COC(=O)c1c(-c2cccnc2)csc1NC(=O)c1cc(C)on1	58*	-3	-60	-8	3	-1
CC1(C)Cn2c(nc(=O)c3c2NCN(CCc2ccccc2)C3)S1	2	-1	-5	-16	4	-1
Cc1nn2c(NC(C)C)c3c(nc2c1-c1ccccc1)CCC3	2	nt	-7	-31	7	2
Cc1[nH]c2ccccc2c1/C=N\NC(=O)CNc1ccc2c(c1)OCO2	56*	1	-5	-16	-16	-1
